Molecules are shown by their SMILES. The whole screen tested about 290,000 compounds, of which about 3,500 (1.2%) were called active. For the sample, actives were picked, then their nearest neighbours and some compounds at random. A number with no mark means an inactive call.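 How the source made its calls: active means inhibition above the campaign mean inhibition over all tested compounds plus 3 SD (cut at about 28% in these data); inactive means the rest.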

This assay concerns M18 aspartyl aminopeptidase (Plasmodium falciparum 3D7). Description: PfM18AAP inhibitors, malaria aminopeptidase, primary screen, biochemical, QFRET, recombinant enzyme (AID 1822).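 Further: 0% = plate median of test compound wells and 100% = 2 mM ZnCl2.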 The following applies: H-Glu-NHMec fluorogenic cleavage, at 7.35 µM, stronger effect = higher value.
Regarding `O=C(CN1C(=O)c2cccnc2Oc2ccc(Cl)cc21)Nc1ccc(F)cc1`, the inhibition was -4.17%.

Regarding `CCOC(=O)c1c(-c2ccccc2)oc2cc(Br)c(O)cc12`, the inhibition is -7.24%.

With `Cc1ccc(C2Nc3cccc4cccc(c34)N2)cc1`, the inhibition was 19.1%.

Take `O=[N+]([O-])c1ccc(N=Cc2c(O)ccc3ccccc23)cc1`: the inhibition is -0.85%.

For the compound `COc1cc(C(=S)N2CCOCC2)cc(OC)c1OC(=O)c1cc([N+](=O)[O-])cc([N+](=O)[O-])c1`, the inhibition is 8.8%.

In the case of `O=C(CSc1nc2cccnc2n1Cc1ccccc1)N1CCc2ccccc21`, the inhibition was -2.92%.

Take `Cc1cc(C)nc(NS(=O)(=O)c2ccc(N3C(=O)C4CCCCC4C3=O)cc2)n1` (stereo not drawn): the inhibition was -7.47%.

With `COc1ccc(C(=O)N2CCCN(C)CC2)c(OC)c1`, the inhibition is -1.62%.

Regarding `CN(C(=O)CSc1nnc(-c2n[nH]c3ccccc23)o1)c1ccccc1`, the inhibition was -5.28%.

With `CC(C)(C)c1nnc(N/N=C/c2ccc(O)cc2)n(N)c1=O`, the inhibition was 44.5% (active).

Consider `CN(C)S(=O)(=O)c1ccc2oc(SCC(=O)Nc3ccccc3F)nc2c1`, for which the inhibition was 2.13%.

For the compound `COc1cccc(N(CC(=O)NCc2ccccc2)C(=O)CCC(=O)Nc2nccs2)c1`, the inhibition was -7.44%.

For `CN(C)c1ccc(N/C=C/C(=O)C(F)(F)F)cc1`, the inhibition is 29.1% (active).

For the compound `Cc1c(Cl)cccc1NC(=O)[C@@]1(CC(=O)O)CC(/C=C/c2ccccc2)=NO1`, the inhibition is -3.65%.

Consider `COc1ccccc1-c1nnc(SCC(=O)Nc2ccccc2)o1`, for which the inhibition was 17.1%.

On to `CCC(CC)c1nnc(NC(=O)/C=C/c2ccco2)s1`, for which the inhibition is 2.71%.

With `COc1ccc(/C(O)=C2\C(=O)C(=O)N(Cc3ccco3)C2c2ccc(OC)cc2OC)cc1` (stereo not drawn), the inhibition is 8.22%.

With `COc1cc(/C=C2/C(=O)NN(c3cccc(Cl)c3)C2=O)cc(Br)c1O`, the inhibition was 32.2% (active).

Regarding `O=S1(=O)CCOC[C@H](CC2CCCCC2)N1Cc1ccc(F)cc1`, the inhibition is -13.1%.

As to `C=CCC1(CC=C)CCCN1C(=O)c1cc(COc2ccc(-n3cncn3)cc2)on1`, the inhibition was -14.1%.

As for `CC(=O)Nc1cccc(C(=O)OCN2C(=O)c3ccccc3C2=O)c1`, the inhibition is 1.1%.

For `COc1ccc(Cl)cc1NC(=O)CN1CCN(C(=O)N2CCOCC2)CC1`, the inhibition was -7.2%.

Turning to `CCOC(=O)c1c(/N=C/C2C(=O)CC(C)(C)CC2=O)sc(C)c1C`, the inhibition was 28.8% (active).

For `O=S(=O)(Nc1ccccc1Br)c1cccs1`, the inhibition is -3.63%.

Turning to `CC(OC(=O)c1ccc2noc(-c3ccccc3)c2c1)C(N)=O` (stereo not drawn), the inhibition was 31.9% (active).

As to `COc1cc(C)c(C)cc1S(=O)(=O)N1CCCc2ccccc21`, the inhibition is -5.85%.

Regarding `ClC1(Cl)CC1CSc1ncn[nH]1` (stereo not drawn), the inhibition is 34.4% (active).

With `O=C1C2CCCN2C(=O)N1CCCCN1CCN(c2cccc(C(F)(F)F)c2)CC1` (stereo not drawn), the inhibition was -6.19%.

Values taken from PubChem BioAssay AID1822 (The Scripps Research Institute Molecular Screening Center, 2009).
